This is an account of results in PubChem BioAssay (EPA / NIEHS).

For orientation: AC50 means the concentration giving half of the maximal activity seen.

Details in all cases: mRNA level, 48 h; actives raise or lower the signal
Read-out in assay [1]: MicroRNA 122 (MIR122), gene 406906
Nature of the assay: LTEA_HepaRG_MIR122: Life Technologies and Expression Analysis (LTEA) Assay for MicroRNA 122 (MIR122) using HepaRG (AID 2283516). Further: the transcript read is the microRNA miR-122. In short, it runs like this:
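Expression measured by microfluidic qRT-PCR with three housekeeping genes for normalisation, after 48 h treatment of HepaRG cultures. Eight concentrations (top 100 uM, half-log steps, 0.5% DMSO vehicle) in duplicate; gain or loss fitted relative to vehicle.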

Read-out in assay [2]: matrix metalloproteinase-10 (MMP10), MMP10 (gene 4319)
Briefly: LTEA_HepaRG_MMP10: Life Technologies and Expression Analysis (LTEA) Assay for matrix metalloproteinase-10 (MMP10) using HepaRG (AID 2283517). In short, it runs like this:
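Expression measured by TaqMan qRT-PCR with ACTB/GAPDH/POLR2A normalisation after 48 h chemical exposure of HepaRG cells. Eight half-log concentrations, top 100 uM, 0.5% DMSO vehicle, duplicates; gain or loss fitted against vehicle.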

Read-out in assay [3]: MYC, MYC (gene 4609)
Nature of the assay: LTEA_HepaRG_MYC: Life Technologies and Expression Analysis (LTEA) Assay for MYC using HepaRG (AID 2283518). In short, it runs like this:
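Differentiated human HepaRG cells, plated 48 h then switched to serum-free induction medium, were exposed in duplicate for 48 h to 8-point half-log series up to 100 uM in 0.5% DMSO. MYC mRNA measured by qRT-PCR, normalized to ACTB/GAPDH/POLR2A.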

Read-out in assay [4]: matrix metalloproteinase-3 (MMP3), MMP3 (gene 4314)
Nature of the assay: LTEA_HepaRG_MMP3: Life Technologies and Expression Analysis (LTEA) Assay for matrix metalloproteinase-3 (MMP3) using HepaRG (AID 2283519). In short, it runs like this:
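Fluidigm-based TaqMan qRT-PCR, normalized to ACTB, GAPDH and POLR2A and fitted bidirectionally versus 0.5% DMSO, measured transcript levels. Treatment: duplicate 48 h exposures of HepaRG cells, ~100,000/well, to eight half-log concentrations topping at 100 uM.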

Read-out in assay [5]: Paternally Expressed 10 (PEG10), PEG10 (gene 23089)
Nature of the assay: LTEA_HepaRG_PEG10: Life Technologies and Expression Analysis (LTEA) Assay for Paternally Expressed 10 (PEG10) using HepaRG (AID 2283520).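 On AC50: PEG10 transcript by qRT-PCR normalised to ACTB GAPDH and POLR2A.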 In short, it runs like this: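 PEG10 transcript measured by Fluidigm qRT-PCR, normalized to three housekeeping genes, in HepaRG cells treated 48 h (highest 100 uM, half-log steps, 0.5% DMSO vehicle). Cells plated 48 h before switching to serum-free induction medium.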

Read-out in assay [6]: Nuclear factor NF-kappa-B p105 subunit (Homo sapiens) (UniProt P19838)
Briefly: LTEA_HepaRG_NFKB1: Life Technologies and Expression Analysis (LTEA) Assay for Nuclear Factor Kappa B Subunit 1 (NFKB1) using HepaRG (AID 2283521).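 On outcome: TaqMan qRT-PCR transcript normalised to ACTB GAPDH and POLR2A housekeeping genes.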 In short, it runs like this:
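Human HepaRG cells receive eight half-log concentrations, highest 100 uM, for 48 h. NFKB1 expression is then quantified by qRT-PCR and analysed for up- or down-regulation relative to 0.5% DMSO vehicle.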

Read-out in assay [7]: Protein phosphatase 2A (PPP2R4), PTPA (gene 5524)
Briefly: LTEA_HepaRG_PPP2R4: Life Technologies and Expression Analysis (LTEA) Assay for Protein phosphatase 2A (PPP2R4) using HepaRG (AID 2283522). In short, it runs like this: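 Expression was quantified by Fluidigm qRT-PCR normalised to three housekeeping genes after 48 h treatment. Human HepaRG cells received an 8-point series from 100 µM downward by half-logs, in duplicate with 0.5% DMSO vehicle and 1 mM phenobarbital as induction control.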

Read-out in assay [8]: Phosphatase and tensin (PTEN), PTEN (gene 5728)
Nature of the assay: LTEA_HepaRG_PTEN: Life Technologies and Expression Analysis (LTEA) Assay for Phosphatase and tensin (PTEN) using HepaRG (AID 2283523). In short, it runs like this: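 Read-out: TaqMan qRT-PCR of PTEN transcript, normalized to three housekeeping genes, fitted in both directions against 0.5% DMSO. Differentiated human HepaRG cultures received chemicals for 48 h, eight-point half-log series topping at 100 uM.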

Read-out in assay [9]: solute carrier (SLC22A1), SLC22A1 (gene 6580)
Nature of the assay: LTEA_HepaRG_SLC22A1: Life Technologies and Expression Analysis (LTEA) Assay for solute carrier (SLC22A1) using HepaRG (AID 2283524). In short, it runs like this:
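Transcript level of SLC22A1 quantified by qRT-PCR (normalized to three housekeeping genes) after 48 h chemical exposure of HepaRG cells, eight concentrations up to 100 µM, half-log steps, 0.5% DMSO vehicle. Gain or loss relative to DMSO fitted bidirectionally.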

Read-out in assay [10]: Pyruvate Dehydrogenase Kinase 4 (PDK4), PDK4 (gene 5166)
Nature of the assay: LTEA_HepaRG_PDK4: Life Technologies and Expression Analysis (LTEA) Assay for Pyruvate Dehydrogenase Kinase 4 (PDK4) using HepaRG (AID 2283525). In short, it runs like this:
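Readout is qRT-PCR of PDK4 transcript, normalized to three housekeeping genes, with bidirectional fitting against 0.5% DMSO vehicle. Differentiated HepaRG cells were treated 48 h in serum-free induction medium, duplicate wells, eight-point half-log series topping at 100 uM.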

The source made the active and inactive calls. How the source made its calls: active means hit-call score of the fitted dose curve at least 0.9, where 1 is the maximum; inactive means score below 0.9.

Nuclear factor NF-kappa-B p105 subunit (Homo sapiens), sequence (P19838 whole entry, looked up): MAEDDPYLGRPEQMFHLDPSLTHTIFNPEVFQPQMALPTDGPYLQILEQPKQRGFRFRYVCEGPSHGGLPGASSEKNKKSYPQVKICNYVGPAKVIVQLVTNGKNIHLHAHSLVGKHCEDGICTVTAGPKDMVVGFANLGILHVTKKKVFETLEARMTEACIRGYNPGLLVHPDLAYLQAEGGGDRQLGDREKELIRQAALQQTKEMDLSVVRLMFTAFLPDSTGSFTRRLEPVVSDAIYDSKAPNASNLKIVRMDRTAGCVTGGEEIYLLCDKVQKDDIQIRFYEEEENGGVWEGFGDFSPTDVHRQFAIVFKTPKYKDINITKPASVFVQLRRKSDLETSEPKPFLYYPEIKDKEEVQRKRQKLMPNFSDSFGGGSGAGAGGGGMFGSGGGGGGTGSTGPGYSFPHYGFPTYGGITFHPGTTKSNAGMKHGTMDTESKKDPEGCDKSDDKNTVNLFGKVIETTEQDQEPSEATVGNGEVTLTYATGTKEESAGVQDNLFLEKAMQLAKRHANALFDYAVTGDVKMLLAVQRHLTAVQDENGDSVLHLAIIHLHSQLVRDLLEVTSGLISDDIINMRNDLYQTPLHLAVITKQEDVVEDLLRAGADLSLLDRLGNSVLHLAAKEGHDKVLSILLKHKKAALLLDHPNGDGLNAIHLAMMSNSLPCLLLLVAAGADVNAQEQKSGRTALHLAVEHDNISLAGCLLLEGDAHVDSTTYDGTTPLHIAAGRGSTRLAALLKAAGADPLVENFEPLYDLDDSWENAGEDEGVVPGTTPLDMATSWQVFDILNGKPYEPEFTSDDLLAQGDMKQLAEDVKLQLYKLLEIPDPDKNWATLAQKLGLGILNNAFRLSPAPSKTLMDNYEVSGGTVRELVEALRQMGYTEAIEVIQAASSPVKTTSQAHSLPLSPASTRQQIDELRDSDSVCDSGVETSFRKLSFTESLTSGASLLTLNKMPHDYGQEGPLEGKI

In the case of `CCCCOC(=O)c1ccccc1`, the compound was called inactive in assay [1], in assay [2], in [3], in assay [4], in [5] and in assay [6]. Besides, the result in [7], in assay [8], in [9] and in assay [10] was inactive.
Regarding `CCc1ccc(O)c(C(C)(C)C)c1`, the result in assay [1], in [2], in [3], in assay [4], in assay [5] and in assay [6] was inactive. Moreover, the result in assay [7], in [8], in [9] and in [10] was inactive.
Turning to `CC(C)CC(C)O` (centres undefined), the outcome in assay [1], in [2], in assay [3], in assay [4], in assay [5] and in assay [6] was inactive. In addition, the compound was called inactive in [7], in assay [8], in assay [9] and in assay [10].
As to `CCN(CC)C(=S)SSC(=S)N(CC)CC`, the compound was classed as inactive in assay [1], in assay [2], in [3], in assay [4], in assay [5] and in assay [6]. Moreover, the compound was called inactive in [8], in assay [9] and in [10].
Consider `OCCOCCOCCO`, for which the result in assay [1], in [2], in assay [3], in assay [4], in assay [5] and in assay [6] was inactive. The compound was classed as inactive in assay [7], in assay [8], in assay [9] and in assay [10].
As for `Cc1nc(-c2ccccn2)ncc1C(=O)Nn1cc(C)c2cc(F)ccc21`, the AC50 was 50 µM (active) in assay [1], 34.2 µM (active) in [5] and 77.7 µM (active) in assay [9]. Moreover, the result in [2], in assay [3], in [4], in assay [6], in [8] and in assay [10] was inactive.
As to `Cn1cc[nH]c1=S`, the outcome in assay [1], in assay [2], in assay [3], in [4], in assay [5] and in assay [6] was inactive. The compound was called inactive in assay [8], in assay [9] and in assay [10].
As to `NC(=O)NN=Cc1ccc([N+](=O)[O-])o1`, the outcome in assay [1], in assay [5], in assay [6], in [7], in [8] and in [9] was inactive. In [10], the compound was classed as inactive. Besides, the values for the AC50 in assay [2], in [3] and in assay [4] were 9.92 µM (active), 0.151 µM (active) and 0.256 µM (active), respectively.
Regarding `CC(C)CCCCCCOC(=O)C1CCCCC1C(=O)OCCCCCCC(C)C` (centres undefined), the call in assay [1], in assay [2], in [3], in assay [4], in [5] and in [6] was inactive. Besides, the compound was classed as inactive in assay [7], in assay [8], in assay [9] and in [10].
`C=CCc1cc(S(=O)(=O)c2ccc(O)c(CC=C)c2)ccc1O`: the AC50 is 82 µM (active) in assay [1]; 93.2 µM (active) in assay [2]; 90 µM (active) in assay [3]; 92.2 µM (active) in assay [4]; 71 µM (active) in assay [5]; 50 µM (active) in assay [8]. Also, the values for the AC50 in [9] and in assay [10] were 89 µM (active) and 81.1 µM (active), respectively. Besides, the compound was classed as inactive in assay [6] and in [7].
For `NC(N)=O`, the compound was called inactive in assay [1], in assay [2], in assay [3], in [4], in assay [5] and in assay [6]. Moreover, the compound was classed as inactive in assay [7], in [8], in assay [9] and in assay [10].
With `CCCCCCCC/C=C\CCCCCCCC(=O)OC[C@@H](O)[C@H]1OC[C@H](O)[C@H]1O`, the call in assay [1], in [2], in [3], in assay [4], in assay [5] and in [6] was inactive. The result in assay [7], in assay [8], in [9] and in [10] was inactive.
Regarding `c1ccc2cc3ccccc3cc2c1`, the compound was called inactive in assay [1], in assay [2], in [3], in [4], in [5] and in [6]. In addition, the compound was called inactive in assay [8], in [9] and in assay [10].
As to `O=S(=O)(O)c1ccc(N=Nc2c(O)ccc3cc(S(=O)(=O)O)ccc23)cc1`, the compound was called inactive in assay [1], in assay [2], in assay [3], in [4], in assay [5] and in [6]. The result in assay [7], in assay [8], in assay [9] and in assay [10] was inactive.
For the compound `CCn1nc(C)c2c1C(=O)NCC(c1ccc(O)cc1)=N2`, the result in [1], in assay [2], in assay [3], in assay [4], in assay [5] and in [6] was inactive. The result in assay [8], in assay [9] and in [10] was inactive.
For `Cc1nccn1-c1ccc(Sc2cccc(C3(C(N)=O)CCOCC3)c2)cc1`, the AC50 in assay [1] is 15.1 µM (active); in assay [2], 17.6 µM (active); in [3] it was 9.67 µM (active); in assay [5], 2.9 µM (active); in assay [6], 3.18 µM (active); in [8], 28 µM (active). Further, in assay [9], the AC50 was 11.2 µM (active). For the same compound, the compound was classed as inactive in [4] and in assay [10].
